Screen size: about 5,500 compounds; about 2,000 (36%) were called active. Not shown: some 18% with an inconclusive outcome. No stated cut-off is given here; in the data, active means normalized growth mostly below about 0.91 (no sharp cut-off); inconclusive means no clear call, values can overlap the other calls; inactive means mostly above about 0.92. Some of the results follow.
Experiment: chemical genetic growth profiling, strain panel (AID 1159580);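 further: tested at 20 µM; growth read once vehicle control cultures reached saturation at 30 °C; 1 = growth at the plate median or of vehicle wells; lower values mean less growth of the strain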
Conditions: growth OD
[1] = S. cerevisiae deletion strains, locus YDL101C, strain DUN1, active compounds read low
[2] = S. cerevisiae deletion strains, locus YHR030C, strain SLT2, active compounds read low

Measured: normalized growth

CCSc1nnc(N)s1
inactive: S. cerevisiae deletion strains, locus YAL013W, strain DEP1, active compounds read low 1.02 | S. cerevisiae deletion strains, locus YBR229C, strain ROT2, active compounds read low 1.01 | [1] 1.01 | S. cerevisiae deletion strains, locus YDL134C, strain PPH21, active compounds read low 1.01 | S. cerevisiae deletion strains, locus YDR150W, strain NUM1, active compounds read low 1 | S. cerevisiae deletion strains, locus YEL061C, strain CIN8, active compounds read low 0.996 | S. cerevisiae deletion strains, locus YGR078C, strain PAC10, active compounds read low 1.01 | [2] 1.05 | S. cerevisiae deletion strains, locus YHR087W, strain rtc3, active compounds read low 1.01 | S. cerevisiae deletion strains, locus YJL187C, strain SWE1, active compounds read low 1.01 | S. cerevisiae deletion strains, locus YJR043C, strain POL32, active compounds read low 1 | S. cerevisiae deletion strains, locus YJR075W, strain HOC1, active compounds read low 0.994 | S. cerevisiae deletion strains, locus YLR039C, strain RIC1, active compounds read low 1.01 | S. cerevisiae deletion strains, locus YLR058C, strain SHM2 (second series), active compounds read low 1.01 | S. cerevisiae deletion strains, locus YLR085C, strain ARP6, active compounds read low 0.999 | S. cerevisiae deletion strains, locus YLR262C, strain YPT6, active compounds read low 1.05 | S. cerevisiae deletion strains, locus YML094W, strain GIM5, active compounds read low 0.995 | S. cerevisiae deletion strains, locus YMR219W, strain ESC1, active compounds read low 1.01 | S. cerevisiae deletion strains, locus YMR263W, strain SAP30, active compounds read low 1 | S. cerevisiae deletion strains, locus YMR307W, strain GAS1, active compounds read low 0.981 | S. cerevisiae deletion strains, locus YNL128W, strain TEP1, active compounds read low 1.01 | S. cerevisiae deletion strains, locus YNL153C, strain GIM3, active compounds read low 0.997 | S. cerevisiae deletion strains, locus YNL298W, strain CLA4 (second series), active compounds read low 0.995 | S. cerevisiae deletion strains, locus YNL322C, strain KRE1, active compounds read low 1.02 | S. cerevisiae deletion strains, locus YNR030W, strain Alg12, active compounds read low 1.01 | S. cerevisiae deletion strains, locus YPL055C, strain LGE1, active compounds read low 0.997 | S. cerevisiae deletion strains, locus YPL241C, strain CIN2, active compounds read low 1.01 | S. cerevisiae deletion strains, locus YPR135W, strain CTF4, active compounds read low 1.11 | S. cerevisiae strains, strain wild type, active compounds read low 1.01

N#CC(C#N)=C/C=C(/Sc1ccc(F)c(Cl)c1)c1ccc(Cl)cc1
active: [2] 0.741 | S. cerevisiae deletion strains, locus YLR113W, strain HOG1, active compounds read low 0.632
inactive: S. cerevisiae deletion strains, locus YAR019C, strain CDC15, active compounds read low 0.937 | S. cerevisiae deletion strains, locus YBL105C, strain PKC1, active compounds read low 0.948 | S. cerevisiae deletion strains, locus YBR135W, strain CKS1, active compounds read low 0.943 | S. cerevisiae deletion strains, locus YBR136W, strain MEC1, active compounds read low 0.949 | S. cerevisiae deletion strains, locus YBR160W, strain CDC28, active compounds read low 0.958 | S. cerevisiae deletion strains, locus YDL017W, strain CDC7, active compounds read low 0.961 | S. cerevisiae deletion strains, locus YDL028C, strain MPS1, active compounds read low 0.949 | [1] 0.961 | S. cerevisiae deletion strains, locus YDL108W, strain KIN28, active compounds read low 0.947 | S. cerevisiae deletion strains, locus YDL132W, strain cdc53, active compounds read low 0.942 | S. cerevisiae deletion strains, locus YDL214C, strain PRR2, active compounds read low 0.891 | S. cerevisiae deletion strains, locus YDR052C, strain DBF4, active compounds read low 0.956 | S. cerevisiae deletion strains, locus YDR054C, strain cdc34, active compounds read low 0.943 | S. cerevisiae deletion strains, locus YDR226W, strain ADK1, active compounds read low 0.964 | S. cerevisiae deletion strains, locus YDR477W, strain SNF1, active compounds read low 0.839 | S. cerevisiae deletion strains, locus YER123W, strain YCK3, active compounds read low 0.822 | S. cerevisiae deletion strains, locus YER133W, strain GLC7, active compounds read low 0.872 | S. cerevisiae deletion strains, locus YFL009W, strain cdc4, active compounds read low 0.943 | S. cerevisiae deletion strains, locus YFL029C, strain CAK1, active compounds read low 0.951 | S. cerevisiae deletion strains, locus YFR003C, strain YPI1, active compounds read low 0.951 | S. cerevisiae deletion strains, locus YFR019W, strain FAB1, active compounds read low 0.95 | S. cerevisiae deletion strains, locus YFR028C, strain CDC14, active compounds read low 0.949 | S. cerevisiae deletion strains, locus YGR040W, strain KSS1, active compounds read low 0.823 | S. cerevisiae deletion strains, locus YGR052W, strain FMP48, active compounds read low 0.81 | S. cerevisiae deletion strains, locus YGR092W, strain DBF2, active compounds read low 0.759 | S. cerevisiae deletion strains, locus YHR079C, strain IRE1, active compounds read low 0.806 | S. cerevisiae deletion strains, locus YHR082C, strain KSP1, active compounds read low 0.839 | S. cerevisiae deletion strains, locus YHR205W, strain SCH9, active compounds read low 0.608 | S. cerevisiae deletion strains, locus YIL147C, strain SLN1, active compounds read low 0.951 | S. cerevisiae deletion strains, locus YJL095W, strain BCK1, active compounds read low 0.69 | S. cerevisiae deletion strains, locus YJL128C, strain PBS2, active compounds read low 0.896 | S. cerevisiae deletion strains, locus YJL157C, strain FAR1, active compounds read low 0.892 | S. cerevisiae deletion strains, locus YJR016C, strain ILV3, active compounds read low 0.937 | S. cerevisiae deletion strains, locus YJR066W, strain TOR1 (second series), active compounds read low 0.748 | S. cerevisiae deletion strains, locus YJR066W, strain TOR1, active compounds read low 0.781 | S. cerevisiae deletion strains, locus YKL048C, strain ELM1, active compounds read low 0.932 | S. cerevisiae deletion strains, locus YKL067W, strain YNK1, active compounds read low 0.888 | S. cerevisiae deletion strains, locus YKL101W, strain HSL1, active compounds read low 0.834 | S. cerevisiae deletion strains, locus YKL193C, strain SDS22, active compounds read low 0.947 | S. cerevisiae deletion strains, locus YKL203C, strain TOR2, active compounds read low 0.87 | S. cerevisiae deletion strains, locus YLR133W, strain CKI1, active compounds read low 0.906 | S. cerevisiae deletion strains, locus YLR403W, strain SFP1, active compounds read low 0.753 | S. cerevisiae deletion strains, locus YML070W, strain DAK1, active compounds read low 0.855 | S. cerevisiae deletion strains, locus YMR001C, strain CDC5, active compounds read low 0.944 | S. cerevisiae deletion strains, locus YMR205C, strain PFK2 (second series), active compounds read low 0.89 | S. cerevisiae deletion strains, locus YMR277W, strain FCP1, active compounds read low 0.941 | S. cerevisiae deletion strains, locus YNL006W, strain LST8, active compounds read low 0.976 | S. cerevisiae deletion strains, locus YNL020C, strain ARK1, active compounds read low 0.884 | S. cerevisiae deletion strains, locus YNL161W, strain CBK1, active compounds read low 0.96 | S. cerevisiae deletion strains, locus YNL183C, strain NPR1, active compounds read low 0.749 | S. cerevisiae deletion strains, locus YNL207W, strain RIO2, active compounds read low 0.938 | S. cerevisiae deletion strains, locus YNL222W, strain SSU72, active compounds read low 0.955 | S. cerevisiae deletion strains, locus YNL307C, strain MCK1 (second series), active compounds read low 0.711 | S. cerevisiae deletion strains, locus YOL078W, strain AVO1, active compounds read low 0.94 | S. cerevisiae deletion strains, locus YOL136C, strain PFK27, active compounds read low 0.879 | S. cerevisiae deletion strains, locus YOR061W, strain CKA2, active compounds read low 0.827 | S. cerevisiae deletion strains, locus YOR119C, strain RIO1, active compounds read low 0.876 | S. cerevisiae deletion strains, locus YOR231W, strain MKK1, active compounds read low 0.781 | S. cerevisiae deletion strains, locus YOR329C, strain SCD5, active compounds read low 0.956 | S. cerevisiae deletion strains, locus YPL031C, strain PHO85, active compounds read low 0.758 | S. cerevisiae deletion strains, locus YPL153C, strain RAD53, active compounds read low 0.856 | S. cerevisiae deletion strains, locus YPL204W, strain HRR25, active compounds read low 0.856 | S. cerevisiae deletion strains, locus YPL209C, strain IPL1, active compounds read low 0.954 | S. cerevisiae deletion strains, locus YPL256C, strain CLN2, active compounds read low 0.877 | S. cerevisiae deletion strains, locus YPR025C, strain CCL1, active compounds read low 0.956 | S. cerevisiae deletion strains, locus YPR106W, strain ISR1, active compounds read low 0.957 | S. cerevisiae deletion strains, locus YPR111W, strain DBF20, active compounds read low 0.944 | S. cerevisiae deletion strains, strain NNK1, active compounds read low 0.946 | S. cerevisiae deletion strains, strain TSCII, active compounds read low 0.945

From PubChem BioAssay AID1159580 (chemical genetic matrix, 2015)
